Experimental data reported in ChEMBL document CHEMBL3988442, “University of Dundee, Small-Polar-MMV Screening Library” (2021).

Tests used:
[1] = target: T1, Aspartate--tRNA(Asp/Asn) ligase (Mycobacterium tuberculosis (strain ATCC 25618 / H37Rv)) (UniProt P9WFW3); experiment: Assay for Asp RNA synthetase-1 from Mycobacterium tuberculosis; format: functional; set-up: scale not given: direction of the effect not stated beside the values; conditions: 30 µM; further: in the data most compounds retested in dose-response had high values
T1 sequence (whole entry): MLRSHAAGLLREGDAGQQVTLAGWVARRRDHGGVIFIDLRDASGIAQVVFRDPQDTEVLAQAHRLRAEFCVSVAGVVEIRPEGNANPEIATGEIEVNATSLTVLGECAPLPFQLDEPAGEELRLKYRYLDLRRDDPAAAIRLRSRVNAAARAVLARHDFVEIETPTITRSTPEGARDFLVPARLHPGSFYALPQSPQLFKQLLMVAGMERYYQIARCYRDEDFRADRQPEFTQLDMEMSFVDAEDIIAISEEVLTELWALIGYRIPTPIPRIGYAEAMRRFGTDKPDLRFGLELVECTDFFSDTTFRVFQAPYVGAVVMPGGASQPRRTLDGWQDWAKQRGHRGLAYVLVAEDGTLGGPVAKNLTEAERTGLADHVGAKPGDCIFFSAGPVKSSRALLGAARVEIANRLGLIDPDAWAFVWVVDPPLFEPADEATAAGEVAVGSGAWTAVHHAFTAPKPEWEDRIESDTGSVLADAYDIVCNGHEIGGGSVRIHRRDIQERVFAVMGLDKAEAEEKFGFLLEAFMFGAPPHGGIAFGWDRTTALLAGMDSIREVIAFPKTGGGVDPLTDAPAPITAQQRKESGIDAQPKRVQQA

[2] = target: Shiga toxin 2 (Escherichia coli O157:H7) (UniProt P09385+P09386); experiment: E. coli 0.157:H7 Shiga Toxin SOP - stx2 screening assay; format: functional; set-up: scale not given: direction of the effect not stated beside the values; conditions: 30 µM

## Cc1ccc(-n2nnc(CC(=O)N3CCOCC3)c2C)cc1
[1]
  Percent Effect: 2.26%
[2]
  Percent Effect: -28%

## CCn1cc(Br)c(C(=O)NCc2cccnc2)n1
[1]
  Percent Effect: 7.19%
[2]
  Percent Effect: -69.5%

## CC(=O)NC1CCCN(C(=O)NCc2ccc(-c3ccn[nH]3)cc2)C1 (stereo unspecified)
[1]
  Percent Effect: -1.85%
[2]
  Percent Effect: 1.62%

## O=C1CC(NCc2ccncc2)CN1Cc1cccc(F)c1 (stereo unspecified)
[1]
  Percent Effect: 2.73%
[2]
  Percent Effect: -1.08%

## CCn1cnnc1CNC(=O)N1CCOCC1
[1]
  Percent Effect: -11.7%
[2]
  Percent Effect: 7.05%

## O=C(NCC1CC1)C1CSCN1S(=O)(=O)c1cccc(F)c1 (stereo unspecified)
[1]
  Percent Effect: 2.56%
[2]
  Percent Effect: -5.9%

## c1nc(COCC2CC2)c2n1CCCN(CC1CC1)C2
[1]
  Percent Effect: -0.611%
[2]
  Percent Effect: -11.2%

## CCn1nccc1CNC(=O)C1CC1
[1]
  Percent Effect: 11%
[2]
  Percent Effect: -39.4%

## CCS(=O)(=O)N1CCC(c2nc3ccc(-c4ccccc4)cn3n2)CC1
[1]
  Percent Effect: 0.251%
[2]
  Percent Effect: -35.2%

## Cc1ccccc1C(=O)NCc1ccc(N2CCNC(=O)C2)cc1
[1]
  Percent Effect: 0.212%
[2]
  Percent Effect: -90.8%

## CCOc1cc(C)ccc1NC(=O)N(C)Cc1cnn(C)c1
[1]
  Percent Effect: 4.37%
[2]
  Percent Effect: 24%

## OC(CN1CCN(c2ncccn2)CC1)c1cccc(F)c1 (stereo unspecified)
[1]
  Percent Effect: -3.26%
[2]
  Percent Effect: -4.85%

## Cc1nn(C)c(N(C)C)c1CNC(C)COc1cccc(F)c1 (stereo unspecified)
[1]
  Percent Effect: -0.463%
[2]
  Percent Effect: -10.4%

## COCCCC1(CO)CCCN(CCc2ccccc2)C1 (stereo unspecified)
[1]
  Percent Effect: -0.201%
[2]
  Percent Effect: -15.6%

## Cc1cc(C)c(CNC(=O)N(C)Cc2sccc2C)c(=O)[nH]1
[1]
  Percent Effect: 2.05%
[2]
  Percent Effect: 33.8%

## Cc1cnn(CC2CCCN2C(=O)c2cc(C)no2)c1 (stereo unspecified)
[1]
  Percent Effect: -4.16%
[2]
  Percent Effect: 16.5%

## Cc1nn(C)cc1C(=O)Nc1cccc(CN2CCC(CO)CC2)c1
[1]
  Percent Effect: 3.06%
[2]
  Percent Effect: -101%

## Cc1cc(F)ccc1CNCCn1cccn1
[1]
  Percent Effect: -3.06%
[2]
  Percent Effect: 13%

## CC(C(=O)NCc1ccnc(Oc2ccc(F)cc2)c1)n1cncn1 (stereo unspecified)
[1]
  Percent Effect: -5.88%
[2]
  Percent Effect: 6.33%

## CC(NCC1=Cc2cc(Cl)ccc2OC1)c1nnc2n1CCCC2 (stereo unspecified)
[1]
  Percent Effect: 1.06%
[2]
  Percent Effect: -9.58%

## CN(Cc1ccsc1)C(=O)Nc1ccc(S(C)(=O)=O)nc1
[1]
  Percent Effect: -0.6%
[2]
  Percent Effect: -35.6%

## Cc1nc(C2CCCN(C(=O)COCc3ccccc3Cl)C2)no1 (stereo unspecified)
[1]
  Percent Effect: 1.96%
[2]
  Percent Effect: 5.07%

## O=S(=O)(NCC1(O)CCOc2ccccc21)c1cccs1 (stereo unspecified)
[1]
  Percent Effect: -0.546%
[2]
  Percent Effect: -8.71%

## Cc1cc(C)cc(OCC(=O)NC2CCN(S(C)(=O)=O)CC2)c1
[1]
  Percent Effect: 0.903%
[2]
  Percent Effect: -16.4%

## CC(=O)N1CCCC1c1cccc(Cc2ccccc2F)n1 (stereo unspecified)
[1]
  Percent Effect: -0.134%
[2]
  Percent Effect: 4.04%

## Cc1cnn(CCNCc2cccnc2)c1
[1]
  Percent Effect: -0.568%
[2]
  Percent Effect: -3.36%

## C[C@@H]1CN(C(=O)c2cccs2)C[C@]12CCN(CCN(C)C)C2=O
[1]
  Percent Effect: -0.228%
[2]
  Percent Effect: -8.44%

## CC(=O)Nc1nc(C(=O)NC(C)c2ccc3c(c2)OCCO3)cs1 (stereo unspecified)
[1]
  Percent Effect: -1.73%
[2]
  Percent Effect: 7.36%

## O=S(=O)(NCC1CCN(c2ccccn2)CC1)c1ccccc1F
[1]
  Percent Effect: -0.51%
[2]
  Percent Effect: -13.6%

## OC(CN1CCN(Cc2ccc(F)cc2)CC1)C1CC1 (stereo unspecified)
[1]
  Percent Effect: -7.53%
[2]
  Percent Effect: -3.92%

## Cc1n[nH]cc1CNc1ccc2c(c1)N(C(=O)OC(C)(C)C)CCC2
[1]
  Percent Effect: 6.33%
[2]
  Percent Effect: -17.7%

## CCOc1cc(C)nc(N2CCN(Cc3nccn3C)CC2)n1
[1]
  Percent Effect: -4.49%
[2]
  Percent Effect: 5.04%

## Cn1cc(C2CCCN2C(=O)Cc2n[nH]c3ccccc23)cn1 (stereo unspecified)
[1]
  Percent Effect: -9.51%
[2]
  Percent Effect: -33.7%

## CN(Cc1ncc(-c2ccccc2)o1)CC1CCCN1c1cccnn1 (stereo unspecified)
[1]
  Percent Effect: 0.259%
[2]
  Percent Effect: 5.15%

## COC(=O)c1ccc(N2CCN(CCC#N)C(C)C2)cc1 (stereo unspecified)
[1]
  Percent Effect: 2.13%
[2]
  Percent Effect: 37.7%

## CCc1nc(NCC(=O)N2CCOCC2)c2c(n1)c(C)nn2CC
[1]
  Percent Effect: -2.73%
[2]
  Percent Effect: -15.5%

## O=C(COc1cccc2c1CCC2=O)NCCSc1ccccc1
[1]
  Percent Effect: 3.02%
[2]
  Percent Effect: -30.6%

## Cc1cnn(CC2CCCN2Cc2nccn2C)c1 (stereo unspecified)
[1]
  Percent Effect: 5.22%
[2]
  Percent Effect: 7.58%

## CCn1c(C(=O)N2CCN(CC(C)O)CC2)cc2ccccc21 (stereo unspecified)
[1]
  Percent Effect: -4.64%
[2]
  Percent Effect: -48.2%

## Cc1cnn(C2CN(Cc3nc(-c4ccco4)no3)C2)c1
[1]
  Percent Effect: -7.28%
[2]
  Percent Effect: 10.9%

## Cc1oncc1C(=O)N1CCC2(CCN(Cc3ccccn3)C2=O)C1 (stereo unspecified)
[1]
  Percent Effect: -2.39%
[2]
  Percent Effect: -12.9%

## CC(NCc1c(C(C)C)nn(C)c1N1CCOCC1)C(N)=O (stereo unspecified)
[1]
  Percent Effect: -7.54%
[2]
  Percent Effect: -49.6%

## CCc1n[nH]c(C2CN(Cc3nccn3CC)CCO2)n1 (stereo unspecified)
[1]
  Percent Effect: 1.7%
[2]
  Percent Effect: -10.4%

## COc1ccc(CN(C)CC2CCCN2c2cccnn2)cc1F (stereo unspecified)
[1]
  Percent Effect: 0.346%
[2]
  Percent Effect: 3.14%

## CC(=O)N(Cc1ncc(C)o1)C1CCN(CCCc2cnn(C)c2)C1 (stereo unspecified)
[1]
  Percent Effect: 6.13%
[2]
  Percent Effect: -33.8%

## CC1CN(c2ccc(CNC(=O)c3ccn(C)c(=O)c3)cn2)CCO1 (stereo unspecified)
[1]
  Percent Effect: -6.51%
[2]
  Percent Effect: -19.6%

## Cc1cc(C)n(CC2CCCN2C(=O)c2c[nH]c3ncccc23)n1 (stereo unspecified)
[1]
  Percent Effect: -1.92%
[2]
  Percent Effect: 26.8%

## Cc1cnn(CC2CCCN2Cc2nnc(Cc3ccccc3)o2)c1 (stereo unspecified)
[1]
  Percent Effect: -0.062%
[2]
  Percent Effect: 20%
